Bioassay records as filed in PubChem BioAssay.
An excerpt weighted towards active compounds, which were near 19% of everything screened.
KB-3-1 tox = KB-3-1 parental cell cytotoxicity. KB-3-1 viability, CellTiter-Glo ATP luminescence, 72 h. Potency, µM (top dose mostly 46.1 µM), usual class: cytotoxic. 400,000 tested, 1.4% active; note: nearly all actives have a fitted effect of over 60% in size
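Here the drug-naive KB-3-1 line serves as comparator for MDR sub-line selectivity; cells received compound titrations, 72 h at 37 °C, then CellTiter-Glo readout.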
TDP1 cell CPT = DT40-hTDP1 cell growth loss with CPT. chicken DT40 Tdp1-/-;hTDP1 cells + 20 nM CPT, ATP luminescence, 48 h. Potency, µM (highest dose often 46.2 µM), inactives show top-dose activity change, negative = growth inhibition, most hits filed as inhibitors. 420,000 tested, 12% active; note: nearly all actives have a fitted effect of over 55% in size
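Cell growth measured by CellTiter-Glo luminescence after a minimum 48 h, 37 C compound exposure with 20 nM CPT in Tdp1-knockout DT40 cells stably expressing hTDP1, seeded 400/well; qHTS titration format.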
KB-V1 cytotox = KB-V1 MDR subline cytotoxicity; KB-V1 MDR cells viability, CellTiter-Glo, 72 h; Potency, µM (titrated, usually from 46.1 µM), most hits filed as cytotoxic; 400,000 tested, 3.4% active; note: nearly all actives have a fitted effect of over 60% in size
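KB-V1 cells (P-gp-expressing MDR subline of KB-3-1) in phenol-red-free DMEM with 10% FBS were exposed to library compounds over a concentration series for 72 h at 37 degrees C. Viability read by CellTiter-Glo luminescence; concentration-effect curves fitted after normalization.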
HT1080 IDH1KD tx = toxicity to HT-1080 IDH1 knockdown cells (counter line); AID 686971; HT-1080 IDH1 knockdown viability, ATP luminescence, 48 h; 360,000 tested, 2% active; Potency, µM (titrated, usually from 46.1 µM), for inactives: at the highest dose activity, negative = toxicity, usual class: cytotoxic;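 note: 0% = DMSO wells and -100% = cell-free medium wells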
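CellTiter-Glo luminescence after 48 h compound exposure at 37 degrees C of IDH1-knockdown HT-1080 cells in 5% FBS RPMI. %Activity scaled between DMSO wells and cell-free media wells, with curves fitted and assigned curve classes.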
DT40 TDP1 no CPT = qHTS for Inhibitors of human tyrosyl-DNA phosphodiesterase 1 (TDP1): qHTS in cells in absence of CPT; 420,000 tested, 15% active; DT40 Tdp1-/- hTDP1 cells, no CPT, ATP luminescence, 48 h; Potency, µM (series often up to 46.2 µM), without a hit: at the top dose activity change, negative = growth inhibition, most hits filed as inhibitors; note: nearly all actives have a fitted effect of over 55% in size
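Growth of hTDP1-complemented DT40 Tdp1-knockout cells is measured by ATP luminescence after at least 48 hr compound exposure at 37 °C, with DMSO substituting for the 20 nM CPT used in the parallel screen.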
HT1080NT lethal = kills 2HG-producing HT-1080-NT fibrosarcoma cells; 360,000 tested, 1.6% active; HT-1080-NT fibrosarcoma viability, CellTiter-Glo ATP luminescence, 48 h; AID 686970; Potency, µM (series often up to 46.1 µM), for inactives: at the top dose activity, negative = less viability, hits mostly cytotoxic;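 note: NT is the 2HG producing partner of a matched IDH1 knockdown line; 0% = DMSO-treated cells and -100% = media-only wells without cells; nearly all actives have a fitted effect of over 55% in size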
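A 48-hour cytotoxicity screen used HT-1080-NT cells plated 2 hours before compound delivery. ATP-based CellTiter-Glo luminescence measured viability, normalized to DMSO and no-cell controls.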
An asterisk follows results filed as active; i = inactive; u = inconclusive; x = no result shown. Calls come from the whole dose curve; as a rule, active = well fitted curve in the direction sought with a large enough effect; inconclusive = small, poorly fitted or top-dose-only effect, or another doubt; inactive = no such curve, though single readings can be large; an effect the other way counts as inactive or inconclusive. Unless noted, % is set by controls: 0 for no effect and ±100 for the full control effect; potency is the fitted concentration of half-maximal effect.

SMILES	KB-3-1 tox	TDP1 cell CPT	KB-V1 cytotox	HT1080 IDH1KD tx	DT40 TDP1 no CPT	HT1080NT lethal
O=S(=O)(NCCNCC=Cc1ccc(Br)cc1)c1cccc2cnccc12	u	10µM*	u	x	14µM*	x
Cc1ccc(NC(=O)N2CC3CCCN3c3ccccc32)cc1Cl (stereo unspecified)	i	u	i	x	16µM*	x
Cn1cc(S(=O)(=O)N2CCc3ccccc32)cc1C(=O)NC1CCCCC1	i	-29%	i	2%	-25%	-23%
COc1ccccc1NS(=O)(=O)c1ccc2oc(SCC(=O)N3CCNC3=O)nc2c1	i	3.7µM*	i	1%	u	-5%
Cc1ccc2nc(N(CCCN(C)C)C(=O)CCc3ccccc3)sc2c1	i	u	i	16µM*	u	15µM*
CCn1c(SCC(=O)c2ccccc2)nc2c(c1=O)SC(C)C2 (stereo unspecified)	i	u	i	-27%	u	-22%
CCOc1cc(CNC(=O)c2ccccc2NC(=O)c2nsc3ccccc23)ccc1OC	i	16µM*	i	x	18µM*	x
CC(=O)Nc1ccc(NS(=O)(=O)c2c(C(=O)N3CCCCCC3)c(C)n(C)c2C)cc1	i	6%	i	x	1%	x
O=C(CN1C(=O)S/C(=C\c2ccccc2)C1=O)NC1CCS(=O)(=O)C1 (stereo unspecified)	i	-2%	i	-1%	-11%	2%
Cc1cc(N2CCN(c3cccc(C)c3C)CC2)n2nc(C)c(-c3ccc(Cl)cc3)c2n1	i	-9%	u	x	1%	x
Cc1cc(C)cc(NC(=O)Oc2ccccc2N2CCCCC2)c1	i	0%	i	9%	-21%	25%
CCOC(=O)COc1ccc(/C=C(\C#N)c2nc3ccc(C)cc3[nH]2)cc1OC	18µM*	u	u	x	u	x
Cc1ccc(S(=O)(=O)N2C[C@]3(O)C[C@@H]4C(=O)N(c5ccccc5)C(=O)[C@@H]4C[C@]3(OC(=O)NC3CCCC3)C2)cc1	i	u	i	1%	21µM*	11%
O=S(=O)(c1ccc2nc(N3CCN(c4ccccc4F)CC3)ccc2c1)N1CCCCC1	i	-28%	i	-4%	u	1%
COc1ccc(Cl)cc1NC(=O)CSc1cn(CC(=O)N2CCCCCC2)c2ccccc12	x	13µM*	x	x	12µM*	x
CCC1CN(C)C2Cc3c([nH]c4ccccc34)C(=O)CC1C2C(=O)OC (stereo unspecified)	i	23µM*	i	-1%	-38%	0%
Cc1ccc(-n2nc(C)c3c(C)cc(=O)n(CC(=O)Nc4cc(Cl)ccc4C)c32)cc1	i	-13%	i	x	2%	x
COc1cc(OC)cc(C(=O)N2CCN(Cc3ccccc3C(F)(F)F)CC2)c1	i	u	15µM*	-29%	u	-8%
O=C(Nc1ccccc1)Nc1ccc(-n2ccc(C(F)(F)F)n2)cc1	i	u	i	-22%	18µM*	1%
CCNc1ncc2nc(C)c(=O)n(Cc3cccs3)c2n1	x	-4%	x	x	-23%	x
NC(=O)CCn1cnc2ccccc21	i	18%	i	-1%	1%	9%
Brc1ccc(C=C2C=c3ccccc3=C2)cc1	i	14%	i	x	-24%	x
Cc1cc(Cl)ccc1OCC(=O)Nc1cccc(-c2nc3ccccc3o2)c1	i	u	i	x	13µM*	x
CC(C)(C)C(=O)NC(n1cnc2c(N3CCOCC3)ncnc21)C(Cl)(Cl)Cl (stereo unspecified)	i	-3%	i	12%	-19%	30%
CCc1ccc(NC(=S)/N=C(\N)Nc2nc(C)c3cc(CC)ccc3n2)cc1	u	u	u	10µM*	u	u
SMILES	KB-3-1 tox	TDP1 cell CPT	KB-V1 cytotox	HT1080 IDH1KD tx	DT40 TDP1 no CPT	HT1080NT lethal
N#CC1=C(N)Oc2ccc3ccccc3c2C1c1cccnc1 (stereo unspecified)	u	3.7µM*	5.2µM*	u	5.2µM*	8.2µM*
Cc1ccc(Cn2ccc(NC(=O)c3nn(C)cc3Cl)n2)cc1	u	-18%	i	11%	-7%	14%
Cn1nc(C(F)(F)F)c(/C=N/OC(=O)c2ccccc2Cl)c1SCc1ccccc1Cl	u	u	u	-25%	u	u
CC(C)c1onc(C(=O)NCCc2ccccc2)c1[N+](=O)[O-]	i	21µM*	i	u	u	u
Cc1cccc(N(C)C(=O)c2cc3cc4ccc(C)cc4nc3o2)c1	u	12µM*	12µM*	13µM*	18µM*	u
Cc1cc2nc(-c3ccc(OCc4ccccc4F)cc3)cc(C(F)(F)F)n2n1	i	u	u	x	u	x
Cn1c(=O)c2c(SCC(=O)Nc3ccccc3F)nc(C3CC3)nc2n(C)c1=O	i	u	u	-1%	u	0%
COc1ccc(Cn2c(C(=O)O)c(CNCc3ccc(C)o3)c3ccc(C)cc32)cc1	u	u	i	x	u	x
COc1cccc(CNC(=O)CCCn2ccc3cc(S(=O)(=O)N4CCCC4)ccc32)c1	u	u	i	-26%	u	-25%
O=C(CSc1ccc(-c2nc3ccccc3[nH]2)cn1)Nc1ccc(S(=O)(=O)N2CCCC2)cc1	i	u	u	-6%	13µM*	-13%
COCCn1c(=N)c(C(=O)NC(C)c2ccccc2)cc2c(=O)n3cc(C)ccc3nc21 (stereo unspecified)	i	9%	u	x	-10%	x
CCOC(=O)[C@]12CCCC=C1N(Cc1ccco1)C(=O)[C@H](CC(=O)NCc1cccc(C(F)(F)F)c1)C2	i	u	u	-12%	18µM*	-21%
COc1ccc(CNC(=O)c2ccc(CNS(=O)(=O)c3ccc(F)cc3)cc2)cc1	x	-12%	x	x	7%	x
O=C(OCc1cn([C@H]2C[C@H](c3ccc(Cl)cc3)N(C(=O)c3cccs3)C[C@@H]2O)nn1)c1ccccc1	i	2%	i	14%	7%	14%
